Test results from PubChem BioAssay (NCATS).
Values without a mark were called inactive. The rule behind the calls is not given here.
Potency is the fitted concentration of half-maximal effect.

What follows are molecules tested on HIV-1 nucleocapsid protein NCp7 (binding to TG oligonucleotide) (assay: HIV Nucleocapsid (AID 346;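 note: potency is for inhibitors that block NC binding and lower polarization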)). Settings: HIV-1 NC / fluorescein-TGTGTGTG probe, fluorescence polarization.
Outline: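 Fluorescence polarization readout: labelled TG4xF oligo (10 nM) with 100 nM nucleocapsid protein, high-salt (250mM NaCl) Hepes pH 7.5 buffer containing zinc and fresh reducing agents. Compounds added by pin tool; incubation 1 hr, room temperature.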
`O=C(c1cccc(F)c1)N1CCC[C@@]2(CCN(Cc3ccncc3)C2)C1` gave a Potency of over 20 µM. With `Cc1cnc(CNc2ncnc3ccc(-c4ccccc4C#N)cc23)cn1` the Potency was over 20 µM. Molecule `COc1ccc(CNc2ccnc(-c3ccc(C(=O)N(C)C)cc3)n2)c(OC)c1` has a Potency of over 20 µM. `CN(C)c1ncc2nc(CCc3ccccc3)c(=O)n(C3CC3)c2n1` showed a Potency of over 20 µM. In the case of `N#CCCn1c(=O)c(-c2ccc(Cl)cc2)nc2cnc(Nc3ccccc3)nc21`, the Potency is reported as over 20 µM. In the case of `Cn1cc(-c2nc3cnc(N4CCNCC4)nc3n(CCc3ccccc3)c2=O)c2ccccc21`, the Potency is reported as over 4 µM. `COCC(=O)N1CCC2(CCCN(C(=O)Nc3ccccc3)C2)CC1` showed a Potency of over 20 µM. Work on `Cc1cccc(CNc2ccnc(-c3cccc(NS(C)(=O)=O)c3)n2)c1` yielded a Potency of over 20 µM. With `COCC(=O)N1CCC2(CCCN(Cc3nccs3)C2)CC1` the Potency was over 20 µM. Work on `O=c1cnc2cnc(Nc3ccccc3)nc2n1C1CC1` yielded a Potency of over 20 µM. With `Cc1noc(C)c1C(=O)N1CCC2(CCN(Cc3nccs3)CC2)CC1` the Potency was over 20 µM. `O=c1c(-c2ccc(F)cc2)nc2cnc(Nc3ccccc3)nc2n1Cc1cccs1` was tested, and the Potency was over 4 µM. In the case of `CCNc1ncc2nc(-c3cc(F)cc(F)c3)c(=O)n(-c3ccc(OC)cc3)c2n1`, the Potency is reported as over 4 µM. For `COc1ncc2nc(-c3ccc(F)cc3)c(=O)n(CCC#N)c2n1`, the Potency was over 20 µM. Work on `COc1ncc2nc(-c3cn(C)c4ccccc34)c(=O)n(-c3ccccc3)c2n1` yielded a Potency of over 20 µM.
